Experiment [1] has as its system Plasmodium falciparum Sir2 (PF13_0152, Sir2A). Nature of the experiment: Plasmodium falciparum Sir2A binding compounds – biochemical, small-molecule microarray, 635 nm fluorescence, primary screen (AID 1098).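 Further: score merges spot fluorescence intensity with its signal-to-noise ratio.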 Particulars: fluorescence 635 nm, higher = more signal.
Experiment [2] is described as follows: probe aDKK1 binding to arrayed compounds – biochemical, biotinylated probe, 635/667 nm fluorescence, primary screen (AID 1099).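 Further: score merges 667nm spot fluorescence with signal to noise across triplicate slides; reference of the scale not given here.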 Particulars: small-molecule microarray, higher = more signal.
Experiment [3] can be described thus: probe aCHRDL2 binding to arrayed compounds – biochemical, biotinylated probe, 635/667 nm fluorescence, primary screen (AID 1100). Particulars: small-molecule microarray, higher = more signal.
Experiment [4] in a line: change in splice reporter luminescence, either direction, cell-based, HEK293, spliceosome inhibition project, primary screen (AID 1101).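 Further: HEK293 cells carrying a splicing-competent luciferase reporter gene; test concentration not given here.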 Particulars: HEK293 splicing luciferase reporter, 24 h, higher = more signal, called active from +8 up or from −8 down. (Reporter assays use an easily measured gene product as a stand-in for the process of interest.)
The target of experiment [5] is Fibroblast growth factor 10 (Homo sapiens) (UniProt O15520). The experiment can be described thus: compounds binding fibroblast growth factor 10 – biochemical, small-molecule microarray, 635 nm fluorescence, primary screen (AID 1102). The settings on record: FGF10 binding, fluorescence 635 nm, higher = more signal.
Sequence of Fibroblast growth factor 10 (Homo sapiens) (O15520 whole entry, looked up): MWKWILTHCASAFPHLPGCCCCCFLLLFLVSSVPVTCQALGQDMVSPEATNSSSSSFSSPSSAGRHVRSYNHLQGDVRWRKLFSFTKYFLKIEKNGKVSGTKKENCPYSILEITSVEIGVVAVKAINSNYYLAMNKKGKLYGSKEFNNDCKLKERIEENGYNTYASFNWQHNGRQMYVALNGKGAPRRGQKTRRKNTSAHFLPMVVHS
Experiment [6] concerns glycogen synthase kinase-3 (GSK3A per assay name; protocol says GSK3B). Nature of the experiment: compounds binding glycogen synthase kinase-3 – biochemical, small-molecule microarray, 635 nm fluorescence, GSK3A, primary screen (AID 1103). Further: the record names both GSK3A and GSK3B. Particulars: fluorescence 635 nm, higher = more signal.
The target in experiment [7] is Epidermal growth factor receptor (Homo sapiens) (UniProt P00533). Nature of the experiment: compounds binding epidermal growth factor receptor – biochemical, small-molecule microarray, 635 nm fluorescence, primary screen (AID 1104).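 Further: score merges 667 nm emission intensity with spot signal to noise over triplicate slides.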 Particulars: EGFR binding, higher = more signal.
Sequence of Epidermal growth factor receptor (Homo sapiens) (P00533 whole entry, looked up): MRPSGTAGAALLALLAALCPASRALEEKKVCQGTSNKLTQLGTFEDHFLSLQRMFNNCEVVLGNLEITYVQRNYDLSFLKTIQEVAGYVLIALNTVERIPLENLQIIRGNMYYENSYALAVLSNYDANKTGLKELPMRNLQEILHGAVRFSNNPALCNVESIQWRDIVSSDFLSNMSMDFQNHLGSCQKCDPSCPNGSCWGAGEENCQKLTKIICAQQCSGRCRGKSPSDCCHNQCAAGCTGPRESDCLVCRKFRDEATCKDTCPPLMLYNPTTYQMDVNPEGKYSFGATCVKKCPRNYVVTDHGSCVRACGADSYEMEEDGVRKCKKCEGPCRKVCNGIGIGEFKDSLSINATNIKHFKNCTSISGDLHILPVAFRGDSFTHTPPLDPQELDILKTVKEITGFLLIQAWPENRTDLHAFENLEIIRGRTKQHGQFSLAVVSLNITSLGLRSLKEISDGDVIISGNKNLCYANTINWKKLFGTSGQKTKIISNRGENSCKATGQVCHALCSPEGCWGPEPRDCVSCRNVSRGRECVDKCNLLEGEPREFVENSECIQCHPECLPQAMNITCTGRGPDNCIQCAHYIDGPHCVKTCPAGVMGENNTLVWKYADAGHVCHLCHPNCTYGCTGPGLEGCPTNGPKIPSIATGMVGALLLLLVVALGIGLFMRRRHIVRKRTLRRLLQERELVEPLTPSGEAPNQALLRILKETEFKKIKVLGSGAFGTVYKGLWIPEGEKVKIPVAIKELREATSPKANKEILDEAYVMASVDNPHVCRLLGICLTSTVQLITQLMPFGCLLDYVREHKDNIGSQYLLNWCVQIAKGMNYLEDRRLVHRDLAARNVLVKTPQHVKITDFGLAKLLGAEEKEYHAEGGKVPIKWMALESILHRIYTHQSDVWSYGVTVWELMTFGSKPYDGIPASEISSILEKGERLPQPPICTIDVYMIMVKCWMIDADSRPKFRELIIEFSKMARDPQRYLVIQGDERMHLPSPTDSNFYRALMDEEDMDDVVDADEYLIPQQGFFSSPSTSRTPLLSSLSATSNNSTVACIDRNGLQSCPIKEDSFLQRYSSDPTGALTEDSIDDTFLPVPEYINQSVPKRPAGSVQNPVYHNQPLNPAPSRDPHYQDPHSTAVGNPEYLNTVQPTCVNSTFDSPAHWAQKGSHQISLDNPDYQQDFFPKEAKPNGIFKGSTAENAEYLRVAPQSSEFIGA
The target in experiment [8] is Follistatin-related protein 3 (Homo sapiens) (UniProt O95633). The experiment can be described thus: compounds binding follistatin-related protein 3 – biochemical, small-molecule microarray, 635 nm fluorescence, primary screen (AID 1105).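 Further: score merges emission near 667 nm and signal to noise per printed spot across three slides.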 The settings on record: FSTL3 binding, higher = more signal.
Sequence of Follistatin-related protein 3 (Homo sapiens) (O95633 whole entry, looked up): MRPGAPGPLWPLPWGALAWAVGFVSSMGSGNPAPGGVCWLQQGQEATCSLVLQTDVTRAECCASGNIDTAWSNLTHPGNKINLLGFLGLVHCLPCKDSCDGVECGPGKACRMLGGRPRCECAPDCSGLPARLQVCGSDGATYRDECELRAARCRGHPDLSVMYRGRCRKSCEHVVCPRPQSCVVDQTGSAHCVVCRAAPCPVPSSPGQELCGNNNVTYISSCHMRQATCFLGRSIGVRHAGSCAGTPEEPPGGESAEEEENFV
Experiment [9] concerns the target Dickkopf-related protein 1 (Homo sapiens) (UniProt O94907). Nature of the experiment: small molecules binding DKK1 protein – biochemical, small-molecule microarray, 635 nm fluorescence scan, primary screen (AID 1106).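 Further: score merges emission near 667 nm with signal to noise over three replicate slides.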 The settings on record: higher = more signal.
Experiment [10] concerns Inhibin beta A chain (activin A). The experiment can be described thus: small molecules binding activin A – biochemical, small-molecule microarray, 635 nm fluorescence scan, primary screen (AID 1107).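 Further: mouse activin A protein probed at 4.33 µg/mL on printed slides; score merges bound-protein fluorescence near 667 nm with spot signal-to-noise.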 The settings on record: INHBA, higher = more signal.

Active and inactive are the calls of the source.

Sequence of Dickkopf-related protein 1 (Homo sapiens) (O94907 whole entry, looked up): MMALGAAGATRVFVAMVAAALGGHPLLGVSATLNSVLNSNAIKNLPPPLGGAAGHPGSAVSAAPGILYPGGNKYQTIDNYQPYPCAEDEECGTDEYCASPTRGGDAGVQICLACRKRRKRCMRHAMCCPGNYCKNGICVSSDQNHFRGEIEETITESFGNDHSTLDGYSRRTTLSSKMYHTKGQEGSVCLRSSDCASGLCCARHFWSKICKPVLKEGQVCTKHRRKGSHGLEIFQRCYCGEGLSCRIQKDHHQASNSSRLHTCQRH

As for `CC(CCN1CCc2nc(-c3ccccc3)c(-c3ccccc3)cc2C1)=NO[C@H](C)c1cn([C@H](CO)Cc2ccccc2)nn1`, the composite z-score was 0.343 in experiment [1]; -0.0154 in [2]; 0.407 in [3]; -0.356 in experiment [5]; -0.135 in experiment [6]; -0.0273 in experiment [7]. The results for the composite z-score in experiment [8], in [9] and in experiment [10] were 0.177, -0.193 and 1.09, respectively. Further, the z-score in [4] was -0.534 (inactive).
Take `COC(=O)C(C(=O)OC)C1CCCC(=O)C1` (stereo not given): the composite z-score is 0.377 in experiment [1]; -0.207 in [2]; -0.618 in [3]; 0.755 in [5]; 0.772 in [6]; 0.399 in experiment [7]. Further, the figures for the composite z-score in experiment [8], in experiment [9] and in [10] were 0.508, 0.978 and 0.151, respectively. The z-score in experiment [4] was -0.388 (inactive).
In the case of `CC(C)[C@@H](OCc1ccccc1)[C@H](C)C=NO[C@H](C)c1cn([C@@H]2COC[C@H]2O)nn1`, the composite z-score in [1] was 0.385; in experiment [2] it was -0.492; in experiment [3] it was -0.511; in experiment [5] it was 0.457; in experiment [6], 1.08; in experiment [7], 0.556. The composite z-score was 0.448 in experiment [8], 0.0939 in [9] and -1.31 in experiment [10]. Besides, the z-score in experiment [4] is 0.0201 (inactive).
In the case of `COC(=O)CC=C[C@@H](C)[C@@H](C=NOC[C@@H](O)COCc1ccco1)NS(=O)(=O)c1ccc(C)cc1`, the composite z-score was 0.406 in experiment [1]; -0.87 in experiment [2]; -1.13 in [3]; -0.168 in experiment [5]; -0.268 in experiment [6]; 0.497 in [7]. The composite z-score came to 0.914 in [8], 0.864 in [9] and 1.65 in [10]. Besides, the z-score in experiment [4] is 0.46 (inactive).
For the compound `CC(=O)OC[C@H]1O[C@H](CC=NO[C@@H](C)c2cn([C@H](CO)Cc3ccccc3)nn2)C=C[C@@H]1OC(C)=O`, the composite z-score in experiment [1] is 0.775; in experiment [2] it was 0.101; in experiment [3], -0.624; in [5] it was 1.07; in experiment [6] it was 0.517; in experiment [7], 0.387. Further, the results for the composite z-score in [8], in [9] and in experiment [10] were 1.06, 1.05 and -0.383, respectively. For the same compound, in experiment [4], the z-score is -1.54 (inactive).
`COc1ccc2c(c1)O[C@@H](c1cccc(C(F)(F)F)c1)[C@H](O)C2=O`: the composite z-score in experiment [1] was 0.0008; in experiment [2], -0.14; in experiment [3] it was -0.324; in experiment [5], 0.213; in experiment [6], 0.39; in experiment [7] it was 0.349. The composite z-score in experiment [8] worked out at 0.416; in experiment [9], 0.356; in experiment [10], 0.149. Besides, in [4], the z-score was -0.912 (inactive).
Take `C[C@@H]1CC[C@H]2C(=O)N3[C@@H](CC[C@@H](C)[C@@H]3c3ccc(Br)cc3)C(=O)N2[C@H]1c1ccc(Br)cc1`: the composite z-score in experiment [1] is 0.223; in experiment [2] it was -0.339; in experiment [3], -0.355; in experiment [5] it was 0.592; in [6] it was -0.0161; in experiment [7] it was 0.278. The composite z-score in experiment [8] worked out at 0.384; in experiment [9] it was 0.605; in experiment [10] it was 0.22. In [4], the z-score was -0.628 (inactive).
As for `CC(C)=CCCC(C)=CCON=C1C[C@@H](O)[C@@H](O)[C@@H]2[C@@H]3C(=O)N(C4CCCCC4)C(=O)[C@@H]3CC[C@H]12`, the composite z-score in [1] is 0.475; in experiment [2], -0.107; in experiment [3], -0.304; in [5], 0.785; in [6], 0.701; in experiment [7], 0.513. The composite z-score in experiment [8] stood at 1.11; in experiment [9] it was 0.873; in experiment [10] it was 0.644. In addition, the z-score in experiment [4] was -0.693 (inactive).
Take `O=C1[C@H]2[C@H]3[C@H](O)[C@H](O)CC(=NOCc4ccccc4)[C@@H]3CC[C@H]2C(=O)N1c1cccc(Oc2ccccc2)c1`: the composite z-score is 1.03 in experiment [1]; -0.173 in experiment [2]; -0.186 in experiment [3]; 0.485 in experiment [5]; 0.38 in experiment [6]; 0.201 in experiment [7]. Further, the composite z-score is 0.48 in experiment [8], 0.0072 in [9] and -0.202 in experiment [10]. For the same compound, the z-score in [4] was -0.055 (inactive).
Regarding `CC(CCC(=O)OC[C@H]1O[C@H](C#Cc2ccccc2)C=C[C@@H]1Oc1ccc(C)cc1)=NO[C@H](C)c1cn([C@@H]2COC[C@H]2O)nn1`, the composite z-score in experiment [1] is 0.261; in experiment [2], -0.2; in experiment [3], -0.383; in [5], 0.162; in [6] it was -0.267; in experiment [7], 0.238. Also, the composite z-score is 0.22 in [8], 0.285 in experiment [9] and 0.203 in experiment [10]. Further, the z-score in [4] is -1.45 (inactive).
For `CC1(C)O[C@H]2O[C@H]([C@H](O)CON=C3[C@H]4CCn5c(=O)n(-c6ccccc6)c(=O)n5[C@H]4[C@H](O)[C@@H]4O[C@H]34)[C@H](O)[C@H]2O1`, the composite z-score in experiment [1] was 0.378; in experiment [2], -0.179; in [3], -0.181; in [5], 0.174; in experiment [6], 0.085; in experiment [7], 0.249. The values for the composite z-score in [8], in experiment [9] and in experiment [10] were 0.422, 0.0043 and 0.695, respectively. In [4], the z-score is 0.407 (inactive).
As for `CO[C@H]1COC(=O)CC=C[C@@H](C)COC(=O)[C@H]2CCCN2C(=O)CC=C[C@H]1C`, the composite z-score in [1] was 1.3; in experiment [2] it was -0.268; in [3] it was -1.16; in [5], 0.756; in experiment [6], 1.01; in [7], 1.29. The composite z-score came to 1.45 in [8], 1.9 in [9] and 1.32 in experiment [10]. Also, the z-score in experiment [4] is -0.104 (inactive).
With `CC(CCN1CCCc2nc(C)c(C)cc21)=NO[C@H](C)c1cn([C@H](CO)Cc2ccccc2)nn1`, the composite z-score was 0.721 in [1]; -0.319 in [2]; -0.395 in experiment [3]; 0.59 in [5]; 0.605 in experiment [6]; 0.596 in [7]. Besides, the composite z-score in experiment [8] was 0.761; in experiment [9], 0.935; in [10], 1.11. In addition, the z-score in [4] is 0.407 (inactive).
`O=C1[C@H]2[C@H]3[C@H](O)[C@H](O)CC(=NO[C@@H]4O[C@H](CO)[C@@H](O)[C@H](O)[C@H]4O)[C@@H]3CC[C@H]2C(=O)N1C[C@@H]1CCCO1`: the composite z-score in experiment [1] was 0.355; in experiment [2], -0.29; in experiment [3] it was -0.565; in [5] it was 0.784; in experiment [6], 0.839; in experiment [7], 0.448. Moreover, the values for the composite z-score in [8], in experiment [9] and in experiment [10] were 0.738, 0.35 and -0.808, respectively. Besides, in experiment [4], the z-score is -1.45 (inactive).
In the case of `CCOC(=O)[C@H](CC(C)C)NC(=O)CCC1CC(OC(=O)NCc2ccc3c(c2)OCO3)CC2(CCCC(COC(=O)NCCC(C)C)O2)O1` (stereo not given in full), the composite z-score was 0.0402 in [1]; -0.494 in experiment [2]; -0.36 in experiment [3]; 0.136 in experiment [5]; -0.322 in experiment [6]; 0.0946 in experiment [7]. For the same compound, the composite z-score in experiment [8] stood at 0.115; in experiment [9], 0.0586; in [10], 0.16. The z-score in [4] is -0.748 (inactive).
Turning to `CC(C)CON=C1C[C@@H](O)[C@@H](O)[C@@H]2[C@@H]3C(=O)N(C(C)(C)C)C(=O)[C@@H]3CC[C@@H]12`, the composite z-score in experiment [1] was 1.08; in [2], -0.58; in experiment [3], -1.35; in experiment [5], 0.156; in experiment [6], 1.25; in [7], 0.85. Also, the composite z-score was 0.85 in [8], 1.95 in experiment [9] and 0.418 in experiment [10]. Besides, the z-score in experiment [4] is -1.15 (inactive).
On to `O=C1[C@H]2[C@H]3[C@H](O)[C@H](O)CC(=NOCc4ccccc4)[C@H]3CC[C@H]2C(=O)N1C1CCCCC1`, for which the composite z-score was 0.817 in experiment [1]; -0.163 in experiment [2]; -0.301 in experiment [3]; 0.378 in [5]; 0.338 in [6]; 0.511 in [7]. The composite z-score in experiment [8] is 0.448; in experiment [9], 0.79; in experiment [10] it was -0.0077. Also, the z-score in experiment [4] was 0.395 (inactive).

Values taken from PubChem BioAssay.
